Laboratory results: PubChem BioAssay AID602477 (National Center for Advancing Translational Sciences (NCATS), 2012)
Records with an inconclusive call do not appear. Calls of active or inactive are those of the source. Calls follow the shape of the dose curve; as a rule, active = well fitted activation curve with a large enough effect; inconclusive = small, poorly fitted or top-dose-only effect; inactive = no such curve, though single readings can be large or run the other way.

Experiment: FLuc inhibitory activity for the follow-up compounds in a cell-based assay to assess the activity of miR-21
Conditions: HeLa miR-21-FLuc reporter, luciferase luminescence, 48 h; series mostly up to 38.3 µM; activity change, positive = activation: at the top concentration
Excerpt: NCGC Assay Overview: Firefly (Photinus pyralis) luciferase is one of the most commonly used transcriptional reporters. It is considered one of the more dynamically responsive reporters - that is, responsive to changes in reporter transcription - as it requires no post-translational modifications and is enzymatically active directly after protein synthesis (Wood, 1998). With no endogenous expression in mammalian cells and without the requirement of external excitation, it offers very little background signal, thus generally providing excellent signal to background for most assays. Previous profiling work to determine the prevalence of compounds that affect FLuc enzymatic activity (PubChem AID 411) identified that ~3% of the MLSMR library (then at ~72K) inhibited FLuc (Auld et al., 2008). […] Of the compounds identified in this profile that inhibited FLuc, 151 compounds were selected for further analysis, in an effort to better understand their mode of inhibiting FLuc. The assay described here was to determine the activity of the compounds in a cell-based firefly luciferase reporter gene assay originally designed to identify antagonists of miR-21. Compounds that inhibit miR-21 or compounds that stabilize FLuc intracellularly are identified as active compounds in the assay.
NCGC Assay Protocol Summary: Reagents: In-house detection reagent: 300mM Tris-HCl, 300mM Trizma base, 300mM MgCl, 1% Triton-X100, 5mM DTT, 500uM Coenzyme A trilithium salt (Sigma #C3019),450uM ATP (Sigma #A7699), 1mM D-luciferin sodium salt monohydrate (Biosynth #L8240) HeLa cells stably expressing firefly luciferase (FLuc) under the control of a CMV promoter (upstream) and a miR-21 binding sequence directly downstream of the gene. These cells endogenously express miR-21. Control compounds used were two known firefly luciferase inhibitors (3-(5-(3-chlorophenyl)-1,2,4-oxadiazol-3-yl)benzoic acid and 5-(2-fluorophenyl)-3-phenyl-1,2,4-oxadiazole), and DMSO. Assay Summary: 6uL of HeLa miR-21-FLuc cells in assay buffer (DMEM, Invitrogen #21063-029; 10% FBS, HyClone #SH30071.03) were dispensed at 2000cells/well (3.3 x 10^5 cells/mL) into Greiner solid-white TC-treated 1536-well plates using a Multidrop Combi (Thermo Fisher Scientific). Plates were incubated for one hour at 37 degree Celsius, 95% humidity, 5% CO2. These assay plates were then treated with 23nL of compound or DMSO using a Kalypsys pin tool, which allows for delivery of a 12-point titration of each compound to the assay plate, with a final compound concentration ranging from approximately ~38uM to 0.2nM. Assay plates were then incubated for 48 hours. After incubation, plates were allowed to come to RT for one hour prior to delivery of 3uL of 3X luciferase detection reagent. After a 15 minute incubation to allow for cell lysis, luciferase activity was measured using a ViewLux CCD imager (PerkinElmer), with an average exposure time of 2-12 seconds.

Potency, active:
O=C(O)c1cccc(NC(=O)c2ccc(Cl)c(S(=O)(=O)N3CCCCCC3)c2)c1 0.634 µM
COc1cc(OC)cc(C(=O)Nc2ccc(-c3nc4ccccc4s3)c(C)c2)c1 11.3 µM
COc1ccc(C(=O)Nc2nc3ccc(OC)cc3s2)cc1 2.83 µM
CCOc1ccc2nc(NC(=O)c3ccccc3)sc2c1 0.1 µM
CCOc1c(Cl)cc(C(=O)Nc2ccccc2C(=O)O)cc1Cl 5.04 µM
Cc1ccc(C(=O)Nc2cccc(C(=O)O)c2)cc1S(=O)(=O)N1CCOCC1 12.6 µM
Cc1ccc(C(=O)Nc2ccccc2C(=O)O)cc1S(=O)(=O)N1CCCCCC1 2.83 µM
CCCC(=O)Nc1nc2ccc(OCC)cc2s1 2.83 µM
CCOc1ccc2nc(NC(=O)c3ccccn3)sc2c1 0.0565 µM
COc1ccc2nc(NC(=O)CCc3ccc(OC)c(OC)c3)sc2c1 12.6 µM
COc1ccc(C(=O)Nc2ccccc2C(=O)Nc2ccccc2C(=O)O)cc1 8.95 µM
COc1ccc(C(=O)Nc2ccccc2-c2nc3ccccc3s2)c(OC)c1 22.5 µM
Cc1ccc(C(=O)Nc2cccc(C(=O)O)c2)cc1S(=O)(=O)N1CCCCC1 0.565 µM
COc1ccc(-c2cccc(C(=O)Nc3cccc(C(=O)O)c3)c2)cc1 4.49 µM
c1ccc2sc(-c3ccc4c(c3)OCO4)nc2c1 0.225 µM
Cc1ccc(C(=O)Nc2cccc(C(=O)O)c2)cc1 0.126 µM
CCOc1ccc2nc(NC(=O)Cc3cccs3)sc2c1 3.56 µM
C/C(=N\NC(=O)c1ccccc1NC(=O)c1ccc(Cl)cc1)c1ccncc1 0.0449 µM
O=C(Nc1ccccc1-c1nc2ccccc2s1)c1ccc(Br)o1 22.5 µM
COc1ccc(CC(=O)Nc2ccc(-c3nc4ccccc4s3)c(C)c2)cc1 14.2 µM
CCOc1ccc2nc(NC(=O)c3ccoc3C)sc2c1 0.1 µM
CCOc1ccc(C(=O)Nc2cccc(C(=O)O)c2)cc1Cl 0.356 µM
Nc1cccc(-c2nc3ccc(N)cc3s2)c1 1.79 µM
COc1ccc(C(=O)Nc2ccccc2C(=O)Nc2ccc(C(=O)O)cc2)cc1 8.95 µM
COc1ccc2nc(NC(=O)c3nc(S(=O)(=O)Cc4ccc(C)cc4)ncc3Cl)sc2c1 2.52 µM
O=C(O)c1cccc(NC(=O)c2cccc(S(=O)(=O)N3CCCCC3)c2)c1 14.2 µM
COc1ccc2nc(NC(=O)c3cnccn3)sc2c1 0.2 µM
Cc1ccc(C(=O)Nc2cccc(C(=O)O)c2)cc1S(=O)(=O)N1CCCC1 1 µM

Activity change, positive = activation, inactive:
CC(C)(C)C(=O)Nc1ccc(-c2nc3ccccc3s2)cc1 -76.5%
O=C(Nc1ccccc1C(=O)O)c1cccc(NC(=O)c2ccccc2Br)c1 18.7%
CC(=O)Oc1ccc(C(=O)Nc2ccccc2C(=O)Nc2ccc(C(=O)O)cc2)cc1 -3.44%
O=C(Nc1ccccc1C(=O)O)c1cc(S(=O)(=O)NCc2ccccc2)ccc1Cl -6.4%
O=C(Nc1ccccc1C(=O)O)c1ccc(NC(=O)C2CC2)cc1 -13.5%
O=C(O)c1ccc(NC(=O)c2cccc(C(=O)Nc3ccc(C(=O)O)cc3)c2)cc1 8.99%
O=C(Nc1ccccc1C(=O)O)c1cc(S(=O)(=O)Nc2ccccc2)ccc1Cl 6.76%
CN=c1scc(-c2ccccc2F)n1/N=C/c1ccc[nH]1 -64.3%
CC(C)C(=O)Nc1cccc(C(=O)Nc2ccccc2C(=O)O)c1 31.7%
COc1ccc(NS(=O)(=O)c2cccc(C(=O)Nc3ccccc3C(=O)O)c2)cc1 5.31%
